Consider 40 molecules from the supplement of paper PMC11732987, “Enantioselective OTUD7B fragment discovery through chemoproteomics screening and high-throughput optimisation” (Communications Chemistry, 2025).

Molecules are shown by their SMILES.

This assay deals with T1, VCPIP1 (UniProt Q96JH7).
T1 sequence (whole entry): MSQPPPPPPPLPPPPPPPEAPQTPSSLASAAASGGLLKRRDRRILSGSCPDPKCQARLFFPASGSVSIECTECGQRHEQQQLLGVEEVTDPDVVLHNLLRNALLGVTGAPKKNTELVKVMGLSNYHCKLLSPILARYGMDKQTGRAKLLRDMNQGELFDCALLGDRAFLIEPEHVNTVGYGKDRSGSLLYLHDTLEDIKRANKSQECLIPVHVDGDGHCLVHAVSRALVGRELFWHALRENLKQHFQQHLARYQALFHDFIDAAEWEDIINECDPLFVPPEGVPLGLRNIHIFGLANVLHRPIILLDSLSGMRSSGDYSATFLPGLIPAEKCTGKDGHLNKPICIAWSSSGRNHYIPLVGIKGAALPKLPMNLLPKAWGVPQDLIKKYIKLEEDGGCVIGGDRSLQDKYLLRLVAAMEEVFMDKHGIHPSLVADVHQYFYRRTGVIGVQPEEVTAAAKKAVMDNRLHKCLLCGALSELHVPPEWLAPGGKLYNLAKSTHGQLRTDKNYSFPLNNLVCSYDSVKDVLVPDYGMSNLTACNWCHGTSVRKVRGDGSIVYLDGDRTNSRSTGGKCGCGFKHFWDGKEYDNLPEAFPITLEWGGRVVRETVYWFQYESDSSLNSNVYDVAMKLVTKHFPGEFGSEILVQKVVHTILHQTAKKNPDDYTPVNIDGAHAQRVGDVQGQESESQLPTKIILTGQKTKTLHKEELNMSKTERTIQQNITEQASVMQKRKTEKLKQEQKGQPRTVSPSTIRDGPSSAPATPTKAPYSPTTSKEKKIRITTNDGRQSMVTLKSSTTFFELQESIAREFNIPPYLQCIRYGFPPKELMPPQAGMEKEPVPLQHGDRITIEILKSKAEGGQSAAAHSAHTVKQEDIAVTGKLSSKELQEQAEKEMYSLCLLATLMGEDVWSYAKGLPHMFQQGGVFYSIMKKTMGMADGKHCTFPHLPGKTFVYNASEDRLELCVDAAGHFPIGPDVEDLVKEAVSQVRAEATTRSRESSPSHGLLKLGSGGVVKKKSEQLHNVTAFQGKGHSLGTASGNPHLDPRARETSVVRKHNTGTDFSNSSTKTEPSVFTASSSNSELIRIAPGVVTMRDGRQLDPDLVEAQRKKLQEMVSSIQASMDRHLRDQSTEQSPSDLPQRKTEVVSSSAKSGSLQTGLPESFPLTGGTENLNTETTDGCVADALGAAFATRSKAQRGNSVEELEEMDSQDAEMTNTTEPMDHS
The assay is described as follows: log2 ratio of Biotin-Ahx-Ub-VS probe labelling (fragment/DMSO); higher = less target engagement (more negative = stronger competition), active = hit call of the paper (q ≤ 0.05, log2 ratio ≤ -1). The settings on record: compound concentration: 200 uM; treatment time: 3 h. How it is done:
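Competitive ABPP in HEK293T cell lysate. Lysates were treated with each chloroacetamide fragment at 200 µM for 3 h, then with Biotin-Ahx-Ub-VS (0.5 µM, 1 h), NeutrAvidin-enriched and analysed by diaPASEF LC-MS/MS. Protein LFQ was median-normalised; average log2 ratio is fragment/DMSO from an unpaired t-test (n=3 treated, n=44 DMSO). Hits: q ≤ 0.05, log2 ratio ≤ -1, unique peptides ≥ 2.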
Consider `CC(NC(=O)CCl)c1cc2n(n1)CCCC2.Cl` (stereo not given), for which the “log2 ratio of Biotin-Ahx-Ub-VS probe labelling” value (shortened to “log2 ratio”) is -0.662 (inactive).
The result for `Cc1ccc(-c2nnc(C)[nH]2)c(NC(=O)CCl)c1` reads -2.55 (active).
The result for `O=C(CCl)N1CCC(c2nc3ccccc3o2)CC1` reads -2.76 (active); that for `CC1CCc2onc(CNC(=O)CCl)c2C1` (stereo not given), -1.39 (active).
For `O=C(CCl)Nc1nnc(CC(F)(F)F)o1` the value was -0.723 (inactive).
As to `O=C(CCl)N1CCC(O)(Cc2ccc(F)cc2)C1` (stereo not given), the “log2 ratio” value was -2.24 (active).
For `O=C(CCl)Nc1cc(Cl)ccc1C(=O)O` the value was -0.241 (inactive); for `Cc1nc(-c2cccc(NC(=O)CCl)c2)cs1`, -1.87 (active).
`O=C(CCl)Nc1ccccc1C(F)(F)F`: the “log2 ratio” value is -0.635 (inactive).
For `Cn1cc(CN(Cc2ccc(Cl)cc2)C(=O)CCl)cn1` the value was -0.623 (inactive); for `Cc1cccc(N(CCC#N)C(=O)CCl)c1C`, -2.23 (active); for `Cc1cccc(N2CCC(NC(=O)CCl)C2=O)c1` (stereo not given), -1.91 (active).
On to `O=C(CCl)NCc1cccc(N2CCCC2=O)c1`, for which the “log2 ratio” value is -1.04 (active).
For `O=C(CCl)N1CCC(C(=O)N2CCCCCC2)CC1` the value was -0.246 (inactive); for `Cc1cccc(NC(=O)CCl)c1C`, -0.666 (inactive); for `COCC[C@@H](NC(=O)CCl)c1ccccc1`, -0.654 (inactive).
The result for `Cl.O=C(CCl)N1CCn2ncc(O)c2C1` reads -0.764 (inactive); that for `O=C(CCl)NCc1ccc(N2CCOCC2)c(F)c1`, -2.18 (active).
For `O=C(CCl)Nc1cc2c(cc1Cl)OCCO2` the value was -0.947 (inactive); for `N#Cc1ccc(Cl)cc1NC(=O)CCl`, -1.7 (active); for `Cc1ccc(N(C(=O)CCl)C2C=CS(=O)(=O)C2)cc1` (stereo not given), -0.0885 (inactive).
Regarding `O=C(CCl)Nc1cccc(C(=O)N2CCSCC2)c1`, the “log2 ratio” value was -2.83 (inactive).
The result for `Cl.Cn1nccc1C(NC(=O)CCl)c1ccccc1` (stereo not given) reads -1.2 (active).
For `Cl.O=C(CCl)N1CC(c2ccc(Br)cn2)C1` the value was -1.3 (active).
As for `Cc1c(NC(=O)CCl)c(=O)n(-c2ccccc2)n1C`, the “log2 ratio” value is -0.255 (inactive).
The result for `O=C(CCl)N1CCC2(CCC(O)CC2)CC1` reads -0.183 (inactive); that for `CNC(=O)Cn1cc(NC(=O)CCl)cn1`, -0.495 (inactive).
For `O=C(CCl)Nc1cccc(NC(=O)c2ccccc2)c1` the value was -2.42 (active); for `CC(=O)C1CCCCN1C(=O)CCl` (stereo not given), -0.0774 (inactive); for `O=C(CCl)NCc1ccc(Cl)cc1`, -1.16 (active).
On to `CC(NC(=O)CCl)c1cccc2ccccc12` (stereo not given), for which the “log2 ratio” value is -1.05 (active).
The result for `O=C(CCl)NC1CCC2(CC1)OCCO2` reads -0.827 (inactive); that for `CC(C)n1nccc1NC(=O)CCl`, -0.897 (inactive).
The result for `O=C(CCl)NCCC1=CCCCC1` reads -0.647 (inactive); that for `NC(=O)C1CCCCN1C(=O)CCl` (stereo not given), -0.253 (inactive).
The result for `Cl.O=C(CCl)NCc1ccnc(Oc2ccccc2F)c1` reads -2.73 (active); that for `Cl.O=C(CCl)NCCN1CCc2ccccc21`, -1.9 (active); that for `O=C(CCl)Nc1ccc(F)cc1Cl`, -1.05 (active).
For the molecule `O=C(CCl)N1CCc2nc[nH]c2C1c1ccc(Cl)cc1` (stereo not given), the “log2 ratio” value is -1.07 (active).
`Cc1n[nH]c2c1CN(C(=O)CCl)CC2`: the “log2 ratio” value was -1.02 (active).
